# Activity calls are given as the source filed them. The calls were made as follows: active = hit-call score of the fitted dose curve at least 0.9, where 1 is the maximum; inactive = score below 0.9.
# Assay: ATG_TA_CIS: Attagene CIS-FACTORIAL HepG2 Assay for human TA Basal Promoter (AID 2282964)
# Conditions: HepG2 Attagene CIS-factorial TA basal promoter reporter; actives raise or lower the signal
# Summary of the method: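 Steps: transfect HepG2 with MRTUs; dose 24 h; isolate RNA, DNase-treat, reverse-transcribe; PCR and FAM-label reporter cDNA; digest with HpaI 2h at 37 C; run capillary electrophoresis. Activity fitted both directions against DMSO.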
Compound,outcome,AC50
O=[N+]([O-])C(Br)(CO)CO,inactive,
CCCCCOC(=O)c1ccccc1C(=O)OCCCCC,inactive,
Cc1ccc(N=C=O)cc1N=C=O,inactive,
CCCSC(=O)N(CCC)CCC,inactive,
O=C(O)C1C2CCC(O2)C1C(=O)O (configuration not stated),inactive,
Oc1ccccc1Cl,inactive,
CC(C)(C)C(O)(CCc1ccc(Cl)cc1)Cn1cncn1 (configuration not stated),inactive,
COC(=O)Nc1nc2ccccc2[nH]1,inactive,
ClC1=C(Cl)C2(Cl)C3C(Cl)C=CC3C1(Cl)C2(Cl)Cl (configuration not stated),inactive,
N#CC(Br)Br,inactive,
ClCCOCCCl,inactive,
ClC1=C(Cl)[C@]2(Cl)[C@H]3[C@H]([C@@H]4C=C[C@H]3C4)[C@@]1(Cl)C2(Cl)Cl,inactive,
C1=Cc2cccc3cccc1c23,inactive,
CS(=O)(=O)NC(=O)c1cc(Oc2ccc(C(F)(F)F)cc2Cl)ccc1[N+](=O)[O-],inactive,
CCNS(=O)(=O)C(F)(F)C(F)(F)C(F)(F)C(F)(F)C(F)(F)C(F)(F)C(F)(F)C(F)(F)F,inactive,
CCN(CC)CCO,inactive,
CCOc1cccc(C2(N3CCN(c4ccccc4)CC3)CCC(C)CC2)c1 (configuration not stated),inactive,
Nc1ccc(Oc2ccc(N)cc2)cc1,inactive,
CCCCOC(=O)c1ccccc1C(=O)OCc1ccccc1,inactive,
OCCCBr,inactive,
CCN(CC)N=O,inactive,
c1ccc(C2CO2)cc1 (configuration not stated),inactive,
[O-][Cl+]O,inactive,
Oc1ccc2ccc3cccc4ccc1c2c34,inactive,
Cc1cccc(N)c1N,inactive,
CC(C)N(Cc1ccccc1)C(=O)C(C)(C)C,inactive,
Cc1cc(N=Nc2ccccc2C)ccc1N,,19 µM (active)
c1ccc(N=Nc2ccccc2)cc1,inactive,

# Assay: ATG_TCF_b_cat_CIS: Attagene CIS-FACTORIAL HepG2 Assay for human T-Cell-Factor with beta-catenin (TCF/b-cat) (AID 2282965)
# Conditions: HepG2 TCF/beta-catenin cis-reporter transcription, actives raise or lower the signal
# Summary of the method: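 Measured: reporter mRNA in HepG2 transiently transfected with cis-promoter reporter units, 24 h after chemical addition. Fitting was bidirectional, DMSO as negative control.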
Compound,AC50,outcome
O=[N+]([O-])C(Br)(CO)CO,100 µM (active),
Cc1ccc(N=C=O)cc1N=C=O,,inactive
O=C(O)C1C2CCC(O2)C1C(=O)O (configuration not stated),,inactive
Oc1ccccc1Cl,,inactive
CC(C)(C)C(O)(CCc1ccc(Cl)cc1)Cn1cncn1 (configuration not stated),,inactive
ClC1=C(Cl)C2(Cl)C3C(Cl)C=CC3C1(Cl)C2(Cl)Cl (configuration not stated),,inactive
ClCCOCCCl,,inactive
ClC1=C(Cl)[C@]2(Cl)[C@H]3[C@H]([C@@H]4C=C[C@H]3C4)[C@@]1(Cl)C2(Cl)Cl,,inactive
CCOc1cccc(C2(N3CCN(c4ccccc4)CC3)CCC(C)CC2)c1 (configuration not stated),,inactive
OCCCBr,,inactive
Oc1ccc2ccc3cccc4ccc1c2c34,,inactive
CC(C)N(Cc1ccccc1)C(=O)C(C)(C)C,,inactive
Cc1cc(N=Nc2ccccc2C)ccc1N,,inactive
c1ccc(N=Nc2ccccc2)cc1,,inactive

# From PubChem BioAssay (EPA / NIEHS)
